Data on 5 molecules can be found in PubChem BioAssay.

SMILES strings stand for the structures. Active and inactive are the calls of the source. Unless noted, how the calls were made is not given here.

In assay [1] the test system is Wnt5a (protein binding on small-molecule microarray). Nature of the assay: Wnt5a binders on small-molecule microarray, primary screen, biophysical, 635/667 nm fluorescence (AID 1142).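 Further: fluorescence read at 667 nm with signal to noise per printed feature.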 To be noted: 635 nm fluorescence, higher = more signal.
A short description of assay [2]: cell viability in Huh7 cells, primary screen, cytotoxicity control for HCV replication inhibitor project, CellTiter-Glo luminescence, basal, 48 h (AID 1143).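 Further: Huh7 hepatoma cells carrying a hepatitis C replication reporter with no stimulus; test concentration not given here.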 To be noted: Huh7 HCV replicon, higher = more signal, called active from +8 up or from −8 down. A general note: Cellular ATP, detected with luciferase, serves as a proxy for viable cell number.
The nature of assay [3]: P. aeruginosa biofilm formation inhibitors, primary screen, PAO1 strain, BacTiter-Glo luminescence, LB-PBS (AID 1144). Conditions: 12 h, higher = more signal.
Assay [4] can be described thus: CREB reporter modulators without forskolin, primary screen, cell-based, PC12, CRE-LacZ reporter, unstimulated (AID 1145). To be noted: no forskolin, luminescence, 4.5 h, higher = more signal, called active from +8 up or from −8 down.
The nature of assay [5]: CREB reporter modulators under forskolin, primary screen, cell-based, PC12, CRE-LacZ reporter, forskolin-stimulated (AID 1146).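 Further: PC12 cells with 6xCRE LacZ reporter stimulated by forskolin 10 µM; beta-galactosidase reporter signal reflecting CREB driven transcription.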 Conditions: luminescence, 4.5 h, higher = more signal, called active from +8 up or from −8 down.
The target of assay [6] is Streptavidin (Streptomyces avidinii) (UniProt P22629). Nature of the assay: streptavidin binders on small-molecule microarray, primary screen, artefact control for SMM compound annotation, biophysical, 635/667 nm fluorescence (AID 1147).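 Further: signal reflects streptavidin binding to arrayed compounds as a control protein.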 To be noted: streptavidin binding, higher = more signal.
Chain of Streptavidin (Streptomyces avidinii) (P22629 whole entry, looked up): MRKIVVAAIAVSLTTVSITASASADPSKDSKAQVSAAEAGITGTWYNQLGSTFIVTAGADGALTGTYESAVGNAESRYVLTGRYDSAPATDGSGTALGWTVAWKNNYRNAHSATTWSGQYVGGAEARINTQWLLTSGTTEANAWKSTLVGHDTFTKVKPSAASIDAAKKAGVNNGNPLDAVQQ
Assay [7] in a line: small-molecule binders of probe aInhba, primary screen, biochemical, small-molecule microarray, 635/667 nm fluorescence (AID 1148).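 Further: score merges 667nm spot fluorescence with signal-to-noise for antibody binding to printed compounds.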 To be noted: higher = more signal.
Assay [8] has as its target Torsin-1A (Homo sapiens) (UniProt O14656). Nature of the assay: torsin A binders from cell lysate, primary screen, small-molecule microarray, wild-type, 635/667 nm (AID 1149). To be noted: COS7 hTOR1A-WT lysate, 635 nm fluorescence, higher = more signal.
Assay [9] has the same target. Nature of the assay: small-molecule binders of mutant TOR1A in lysate, primary screen, cell lysate, small-molecule microarray, COS7 lysate, 635/667 nm fluorescence (AID 1150).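 Further: score pools 667 nm emission and signal to noise measuring lysate protein binding.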 To be noted: COS7 hTOR1A mutant lysate, 635 nm fluorescence, higher = more signal.
In assay [10] the test system is Sonic hedgehog protein (Shh). Nature of the assay: small-molecule binders of Shh protein, primary screen, biochemical, small-molecule microarray, 635/667 nm fluorescence (AID 1151).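 Further: Shh protein binding to compounds spotted on small-molecule microarray slides; score combines spot fluorescence intensity with signal-to-noise across triplicate slides.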 Conditions: small-molecule microarray binding, 635 nm fluorescence; higher = more signal.
A short description of assay [11]: E. coli DRC41 culture turbidity changes, primary screen, E. coli filamentation inducer project, strain DRC41, OD650, 48 h (AID 1152).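 Further: E. coli MC1000 strain DRC41 lacking acrAB efflux pump and sulA.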 To be noted: E. coli DRC41 (acrAB sulA), higher = more signal, called active from +8 up or from −8 down.
Assay [12] can be described thus: small-molecule binders of probe aLefty1, primary screen, biochemical, small-molecule microarray, 635/667 nm fluorescence (AID 1153).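 Further: score merges spot fluorescence with signal-to-noise ratio from the scanned slide images.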 Conditions: higher = more signal.
The nature of assay [13]: PSAC antagonists in infected red cells, primary screen, cell-based, P. falciparum Indochina, OD700, 1 h (AID 1154). Conditions: P. falciparum Indochina infected RBC osmotic lysis, higher = more signal, called active from +8 up or from −8 down.
The nature of assay [14]: PSAC antagonists in infected red cells, primary screen, cell-based, P. falciparum Indochina, OD700, 2 h (AID 1155).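 Further: lysis reports solute entry through the parasite surface anion channel PSAC; channel blockers reduce lysis of infected cells.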 Conditions: P. falciparum Indochina infected erythrocytes, osmotic lysis OD700; higher = more signal, called active from +8 up or from −8 down.
A short description of assay [15]: osmotic lysis modulators in infected erythrocytes, primary screen, PSAC antagonist project, cell-based, P. falciparum Indochina, OD700, 3 h (AID 1156). To be noted: higher = more signal, called active from +8 up or from −8 down.
The nature of assay [16]: PSAC antagonists in infected red cells, primary screen, cell-based, P. falciparum Indochina, OD700, 18 h (AID 1157). To be noted: P. falciparum Indochina infected erythrocytes, osmotic lysis OD700, 18 h; higher = more signal, called active from +8 up or from −8 down.
A short description of assay [17]: modulators of S6 phosphorylation in cells, primary screen, cell-based, A549, cytoblot, luminescence, serum-stimulated (AID 1158).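 Further: serum-stimulated A549 lung adenocarcinoma cells; signal is phosphorylated S6 detected by cytoblot immunostaining with HRP secondary.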 Conditions: A549 phospho-S6 cytoblot, 5 h, higher = more signal.
Assay [18] deals with NADPH oxidase 2 (Homo sapiens) (UniProt P04839). Put plainly: NOX2-dependent H2O2 signal modulators, primary screen, NOX inhibitor project, cell-based, HEK293-NOX2, PMA-stimulated, Amplex Red fluorescence (AID 1159). Further: test concentration not given here. Conditions: 45 min, higher = more signal, called active from +8 up or from −8 down.
Chain of NADPH oxidase 2 (Homo sapiens) (P04839 whole entry, looked up): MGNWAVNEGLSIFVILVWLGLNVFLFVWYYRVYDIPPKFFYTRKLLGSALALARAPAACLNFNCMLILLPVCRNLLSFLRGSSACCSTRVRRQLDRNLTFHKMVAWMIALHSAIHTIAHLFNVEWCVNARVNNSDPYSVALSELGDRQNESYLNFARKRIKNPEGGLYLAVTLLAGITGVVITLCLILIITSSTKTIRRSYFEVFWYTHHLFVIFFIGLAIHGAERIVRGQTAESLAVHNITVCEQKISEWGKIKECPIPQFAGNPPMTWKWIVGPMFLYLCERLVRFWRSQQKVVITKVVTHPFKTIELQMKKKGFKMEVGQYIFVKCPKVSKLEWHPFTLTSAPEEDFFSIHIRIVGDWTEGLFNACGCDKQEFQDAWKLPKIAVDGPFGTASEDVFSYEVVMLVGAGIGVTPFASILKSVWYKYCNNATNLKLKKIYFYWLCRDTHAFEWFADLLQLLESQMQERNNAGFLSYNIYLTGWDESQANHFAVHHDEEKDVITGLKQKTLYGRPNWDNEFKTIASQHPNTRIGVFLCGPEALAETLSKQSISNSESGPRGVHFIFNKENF
The target of assay [19] is NADPH oxidase 4 (Homo sapiens) (UniProt Q9NPH5). Nature of the assay: NOX4-dependent H2O2 signal modulators, primary screen, NOX inhibitor project, cell-based, HEK293-NOX4, tetracycline-induced, Amplex Red fluorescence (AID 1160). Conditions: 45 min, higher = more signal, called active from +8 up or from −8 down.
Chain of NADPH oxidase 4 (Homo sapiens) (Q9NPH5 whole entry, looked up): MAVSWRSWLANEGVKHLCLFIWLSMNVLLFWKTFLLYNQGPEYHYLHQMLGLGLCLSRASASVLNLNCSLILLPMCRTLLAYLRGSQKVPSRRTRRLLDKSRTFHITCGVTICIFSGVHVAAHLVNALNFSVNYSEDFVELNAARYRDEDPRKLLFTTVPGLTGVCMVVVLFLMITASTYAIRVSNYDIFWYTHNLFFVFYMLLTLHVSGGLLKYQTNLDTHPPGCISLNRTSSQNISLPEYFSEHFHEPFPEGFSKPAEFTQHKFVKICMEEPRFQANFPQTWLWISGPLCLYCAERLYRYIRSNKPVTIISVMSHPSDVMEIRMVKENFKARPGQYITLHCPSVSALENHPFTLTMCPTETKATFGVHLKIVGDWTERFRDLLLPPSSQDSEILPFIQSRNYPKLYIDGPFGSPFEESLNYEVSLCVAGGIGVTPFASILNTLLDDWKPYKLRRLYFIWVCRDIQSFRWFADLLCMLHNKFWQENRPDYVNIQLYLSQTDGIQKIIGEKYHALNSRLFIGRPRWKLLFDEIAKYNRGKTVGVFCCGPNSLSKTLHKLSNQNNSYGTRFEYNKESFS
Assay [20] deals with NADPH oxidase 5 (Homo sapiens) (UniProt Q96PH1). Nature of the assay: NOX5-dependent H2O2 signal modulators, primary screen, NOX inhibitor project, cell-based, HEK293-NOX5, Amplex Red fluorescence (AID 1161). To be noted: HEK293-NOX5, ionomycin, 45 min, higher = more signal.
Chain of NADPH oxidase 5 (Homo sapiens) (Q96PH1 whole entry, looked up): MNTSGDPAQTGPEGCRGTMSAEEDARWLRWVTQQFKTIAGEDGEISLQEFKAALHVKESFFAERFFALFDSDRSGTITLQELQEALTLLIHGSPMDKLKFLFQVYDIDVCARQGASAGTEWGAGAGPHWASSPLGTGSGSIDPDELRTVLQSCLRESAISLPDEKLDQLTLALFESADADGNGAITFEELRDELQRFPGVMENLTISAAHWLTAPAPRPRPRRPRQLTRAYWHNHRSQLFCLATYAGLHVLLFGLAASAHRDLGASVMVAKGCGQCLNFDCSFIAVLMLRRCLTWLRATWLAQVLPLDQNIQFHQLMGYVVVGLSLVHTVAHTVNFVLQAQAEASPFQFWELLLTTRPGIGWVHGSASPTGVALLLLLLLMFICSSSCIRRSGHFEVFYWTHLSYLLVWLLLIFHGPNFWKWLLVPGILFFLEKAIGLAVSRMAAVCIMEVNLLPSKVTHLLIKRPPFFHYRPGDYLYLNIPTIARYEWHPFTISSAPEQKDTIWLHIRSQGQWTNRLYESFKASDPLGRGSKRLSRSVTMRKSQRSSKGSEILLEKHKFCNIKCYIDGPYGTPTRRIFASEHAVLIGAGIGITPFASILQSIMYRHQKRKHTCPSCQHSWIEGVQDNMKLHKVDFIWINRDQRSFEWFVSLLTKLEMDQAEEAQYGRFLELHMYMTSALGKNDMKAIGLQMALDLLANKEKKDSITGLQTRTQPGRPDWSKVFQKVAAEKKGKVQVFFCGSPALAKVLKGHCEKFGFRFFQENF

Chain of Torsin-1A (Homo sapiens) (O14656 whole entry, looked up): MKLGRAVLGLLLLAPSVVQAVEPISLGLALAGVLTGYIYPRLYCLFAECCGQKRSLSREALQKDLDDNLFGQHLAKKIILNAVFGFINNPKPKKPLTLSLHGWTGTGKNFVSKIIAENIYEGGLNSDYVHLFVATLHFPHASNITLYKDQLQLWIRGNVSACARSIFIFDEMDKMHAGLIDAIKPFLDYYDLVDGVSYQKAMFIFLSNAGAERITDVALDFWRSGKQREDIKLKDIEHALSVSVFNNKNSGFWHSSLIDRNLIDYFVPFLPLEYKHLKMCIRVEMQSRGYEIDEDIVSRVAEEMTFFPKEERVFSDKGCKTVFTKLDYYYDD

Turning to `CCOC(=O)NN=C1C[C@@H](O)[C@@H](O)[C@@H]2[C@@H]3C(=O)N(C4CCCCC4)C(=O)[C@@H]3CC[C@@H]12`, the composite z-score is 0.133 in assay [1]; 0.132 in assay [6]; -0.0987 in assay [7]; 0.597 with Torsin-1A (Homo sapiens) [8]; 0.726 in the assay with Torsin-1A (Homo sapiens) [9]; 0.0717 in assay [10]. In [12], this molecule had a composite z-score of -0.147. For the same molecule, the z-score is 0.392 (inactive) in assay [2]; 0.471 (inactive) in assay [3]; 0.16 (inactive) in assay [4]; 0.366 (inactive) in [5]; -0.0671 (inactive) in assay [11]; 1.61 (inactive) in assay [13]. For the same molecule, the z-score in assay [14] was 0.0554 (inactive); in [15] it was -1.02 (inactive); in assay [16], -0.039 (inactive); in assay [17], 0.492; in assay [18], -0.000129 (inactive); in [19], 0.328 (inactive). In [20], the z-score is -0.121.

Consider `CO[C@H]([C@@H](C)[C@H](OC)c1ccccc1)[C@H](C)[C@@H](OC)[C@H](C)C(C)=O`, for which the composite z-score was -0.183 in assay [1]; -0.554 in assay [6]; 0.809 in assay [7]; -0.225 with Torsin-1A (Homo sapiens) [8]; -0.327 in the assay with Torsin-1A (Homo sapiens) [9]; 0.497 in [10]. The composite z-score in assay [12] was -0.288. Moreover, the z-score is 0.0807 (inactive) in [2]; 0.185 (inactive) in [3]; -0.98 (inactive) in assay [4]; -0.358 (inactive) in assay [5]; -0.558 (inactive) in [11]; 0.815 (inactive) in assay [13]. Also, the z-score was 0.196 (inactive) in assay [14]; -0.181 (inactive) in [15]; 0.269 (inactive) in assay [16]; -0.2 in assay [17]; -0.0369 (inactive) in [18]; 0.0305 (inactive) in [19]. Also, the z-score in assay [20] stood at 0.447.

Take `CC(C)OC(=O)C=C1C[C@@H](c2ccc(C#N)cc2)O[C@@H](c2ccc(C#N)cc2)O1`: the composite z-score in [1] came to 0.923; in assay [6], 0.77; in [7] it was 0.165; with Torsin-1A (Homo sapiens) [8] it was 1.99; with Torsin-1A (Homo sapiens) [9], 2.06; in assay [10], 0.292. The molecule also returned a composite z-score in assay [12] of 0.474. Moreover, the z-score in assay [2] is -2.6 (inactive); in [3] it was 0.618 (inactive); in assay [4], 2.74 (inactive); in [5], 0.421 (inactive); in assay [11] it was 0.197 (inactive); in assay [13] it was 8.57 (active). Moreover, the z-score is 0.848 (inactive) in assay [14]; 0.78 (inactive) in assay [15]; 0.439 (inactive) in assay [16]; -0.342 in assay [17]; -0.669 (inactive) in [18]; -1.02 (inactive) in assay [19]. Moreover, the z-score in [20] is -0.607.

Turning to `CC(CCN1CCCCc2nc(C)c(C)cc21)=NOC(C)CN1CCCCc2nc(C)c(C)cc21` (stereo not given), the composite z-score came to 0.183 in assay [1]; 1.1 in assay [6]; 0.0528 in assay [7]; 2.88 in the assay with Torsin-1A (Homo sapiens) [8]; 2.32 with Torsin-1A (Homo sapiens) [9]; 1.69 in assay [10]. The molecule also registered a composite z-score in assay [12] of 0.235. Also, the z-score was -2.16 (inactive) in [2]; 0.483 (inactive) in assay [3]; 0.187 (inactive) in assay [4]; 0.907 (inactive) in assay [5]; -2.08 (inactive) in assay [11]; 1.38 (inactive) in assay [13]. In addition, the z-score in [14] is 0.329 (inactive); in assay [15] it was 0.964 (inactive); in assay [16] it was 0.587 (inactive); in [17], -0.839; in assay [18] it was -1.47 (inactive); in assay [19] it was -3.07 (inactive). This molecule returned a z-score in [20] of -1.31.

Take `COC(=O)CC=C[C@@H](C)[C@@H](C=NO[C@@H](C)c1cc(-c2c(C)cc(C)cc2C)no1)OC`: the composite z-score in assay [1] is -0.828; in [6], -0.432; in assay [7] it was -0.249; with Torsin-1A (Homo sapiens) [8], -2.2; with Torsin-1A (Homo sapiens) [9] it was -2.18; in assay [10], -1.46. The same molecule displayed a composite z-score in assay [12] of 0.0004. The z-score in assay [2] was -2.12 (inactive); in [3] it was -0.726 (inactive); in assay [4], 2.71 (inactive); in [5] it was -0.254 (inactive); in [11], -1.45 (inactive); in assay [13], 3.39 (inactive). For the same molecule, the z-score in assay [14] is -0.032 (inactive); in [15], 0.505 (inactive); in assay [16], -1.37 (inactive); in assay [17] it was 2.15; in assay [18], -1.04 (inactive); in [19] it was -0.771 (inactive). In [20], this molecule had a z-score of -3.87.
